Results: PubChem BioAssay (EPA / NIEHS)
Active and inactive are the calls of the source. Rule for the calls: active = hit-call score of the fitted dose curve at least 0.9, where 1 is the maximum; inactive = score below 0.9.

Columns and labels:
[1] = read-out: Matrix Metallopeptidase 1 (MMP1), MMP1 (gene 4312); experiment: BSK_BE3C_MMP1: BioMAP Diversity Plus: BE3C Assay for Matrix Metallopeptidase 1 (MMP1) Biomarker Activity (AID 2283024); settings: primary human bronchial epithelial cells; actives raise or lower the signal
Procedure, shortened: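 ELISA measurement of MMP-1 after 24 h compound exposure of primary human bronchial epithelial cells. Changes in either direction fitted relative to DMSO; parallel SRB staining checked overt cytotoxicity.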

[2] = BSK_3C_Vis: BioMAP Diversity Plus: 3C Assay for Morphology Visualization (AID 2283025); settings: primary human endothelial cells (HUVEC);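 note: fitted both ways so gain or loss versus DMSO counts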;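 for AC50: light microscopy image of cell morphology used as background control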
Procedure, shortened: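 Light-microscopy visualization of HUVEC cultures at 24 h post-treatment, with DMSO as baseline for bidirectional fitting.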

[3] = BSK_4H_SRB: Viability Assessment in the BioMAP Diversity Plus: 4H Assay (AID 2283027); settings: primary human endothelial cells (HUVEC);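 note: cells exposed to compound for 24 h before staining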;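 for AC50: curves fitted both ways versus DMSO so AC50 may be loss or gain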
Procedure, shortened: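 HUVEC, 24 h post-dose; 10% TCA fix, 0.1% SRB stain, A560 nm. Total protein = overt cytotoxicity, parallel to biomarker read. Bidirectional fit vs DMSO baseline.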

[4] = BSK_BE3C_SRB: Viability Assessment in the BioMAP Diversity Plus: BE3C Assay (AID 2283028); settings: primary human bronchial epithelial cells;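 for AC50: fitted both ways so AC50 may mark signal gain or loss versus DMSO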
Procedure, shortened: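 SRB total-protein staining (0.1%, after TCA fixation) of chemically dosed human bronchial epithelial primary cells at 24 h; DMSO serves as the negative control for bidirectional curve fitting.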

[5] = read-out: Thrombomodulin, THBD (gene 7056); experiment: BSK_3C_Thrombomodulin: BioMAP Diversity Plus: 3C Assay for Thrombomodulin Biomarker Activity (AID 2283029); settings: primary human endothelial cells (HUVEC); actives raise or lower the signal
Procedure, shortened: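 ELISA measurement of thrombomodulin on HUVEC surface 24 h after chemical dosing; activity fitted in both directions relative to DMSO vehicle.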

[6] = read-out: Urokinase-type plasminogen activator receptor (uPAR), PLAUR (gene 5329); experiment: BSK_4H_uPAR: BioMAP Diversity Plus: 4H Assay for Urokinase-type plasminogen activator receptor (uPAR) Biomarker Activity (AID 2283030); settings: primary human endothelial cells (HUVEC); actives raise or lower the signal
Procedure, shortened: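 Endpoint derived via bidirectional curve fitting against DMSO baseline; readout was ELISA detection of uPAR on umbilical vein endothelial cells at 24 h post-treatment, with SRB-stained parallel cultures assessing cytotoxicity.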

[7] = read-out: Vascular endothelial growth factor receptor 2 (Homo sapiens) (UniProt P35968); experiment: BSK_4H_VEGFRII: BioMAP Diversity Plus: 4H Assay for Vascular endothelial growth factor receptor 2 (VEGFR2) Biomarker Activity (AID 2283031); settings: primary human endothelial cells (HUVEC); actives raise or lower the signal;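 for AC50: cell-surface VEGFR2 protein level quantified by ELISA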
Procedure, shortened: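 In this multiplexed HUVEC system, biomarker ELISA was performed after 24 h chemical exposure. Parallel SRB staining (TCA fixation, 560 nm) tracked cytotoxicity; DMSO served as baseline.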

[8] = read-out: Vascular cell adhesion molecule 1 (VCAM1), VCAM1 (gene 7412); experiment: BSK_4H_VCAM1: BioMAP Diversity Plus: 4H Assay for Vascular cell adhesion molecule 1 (VCAM1) Biomarker Activity (AID 2283033); settings: primary human endothelial cells (HUVEC); actives raise or lower the signal
Procedure, shortened: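 VCAM-1 ELISA read 24 h after chemical dosing of HUVEC in the BioMAP 4H system, with gain or loss of signal fitted relative to DMSO. Parallel SRB staining (560 nm) checked overt cytotoxicity.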

[9] = read-out: Interferon-gamma inducible Protein 10 (IP10), CXCL10 (gene 3627); experiment: BSK_BE3C_IP10: BioMAP Diversity Plus: BE3C Assay for Interferon-gamma inducible Protein 10 (IP10) Biomarker Activity (AID 2283034); settings: primary human bronchial epithelial cells; actives raise or lower the signal
Procedure, shortened: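 IP-10 quantified by ELISA in human primary bronchial epithelial cell cultures at 24 hours post-dosing. Gain or loss of signal fitted relative to DMSO; parallel SRB staining assessed overt cytotoxicity.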

[10] = read-out: Monokine induced gamma interferon (MIG), CXCL9 (gene 4283); experiment: BSK_BE3C_MIG: BioMAP Diversity Plus: BE3C Assay for Monokine induced gamma interferon (MIG) Biomarker Activity (AID 2283035); settings: primary human bronchial epithelial cells; actives raise or lower the signal
Procedure, shortened: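 Dose cells (human primary bronchial epithelial), incubate 24 h, quantify MIG by ELISA, then fit concentration–response in both directions relative to DMSO control.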

[11] = read-out: Transforming growth factor beta 1 (TGFb1), TGFB1 (gene 7040); experiment: BSK_BE3C_TGFb1: BioMAP Diversity Plus: BE3C Assay for Transforming growth factor beta 1 (TGFb1) Biomarker Activity (AID 2283036;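 note: TGF-b1 protein level measured by ELISA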); settings: primary human bronchial epithelial cells; actives raise or lower the signal
Procedure, shortened: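 ELISA readout of TGF-b1 from human lung bronchial epithelial primary cells, taken 24 h post-treatment. Gain or loss of signal fitted relative to DMSO baseline, with parallel SRB staining for overt cytotoxicity.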

[12] = read-out: Plasminogen activator inhibitor-1 (PAI1), SERPINE1 (gene 5054); experiment: BSK_BE3C_PAI1: BioMAP Diversity Plus: BE3C Assay for Plasminogen activator inhibitor-1 (PAI1) Biomarker Activity (AID 2283037); settings: primary human bronchial epithelial cells; actives raise or lower the signal
Procedure, shortened: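 PAI-1 was measured by ELISA in human primary bronchial epithelial cultures 24 h after chemical dosing, with cytotoxicity checked by SRB total-protein staining in parallel cultures. Activity was fitted in both directions relative to DMSO.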

[13] = read-out: urokinase plasminogen activator (uPA), PLAU (gene 5328); experiment: BSK_BE3C_uPA: BioMAP Diversity Plus: BE3C Assay for urokinase plasminogen activator (uPA) Biomarker Activity (AID 2283038); settings: primary human bronchial epithelial cells; actives raise or lower the signal
Procedure, shortened: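 Using confluent primary human lung bronchial epithelial cultures, we dosed chemicals, waited 24 h, then ran a uPA ELISA, fitting bidirectionally against DMSO.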

[14] = read-out: Urokinase-type plasminogen activator receptor (uPAR), PLAUR (gene 5329); experiment: BSK_BE3C_uPAR: BioMAP Diversity Plus: BE3C Assay for Urokinase-type plasminogen activator receptor (uPAR) Biomarker Activity (AID 2283039); settings: primary human bronchial epithelial cells; actives raise or lower the signal
Procedure, shortened: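 uPAR levels were measured by ELISA after 24 h compound treatment of primary human bronchial epithelial cells, fitted in both directions relative to DMSO. Parallel SRB staining served as the cytotoxicity read-out.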

[15] = read-out: Interleukin-6 (IL6), IL6 (gene 3569); experiment: BSK_CASM3C_IL6: BioMAP Diversity Plus: CASM3C Assay for Interleukin-6 (IL6) Biomarker Activity for (AID 2283040); settings: primary human coronary artery smooth muscle cells; actives raise or lower the signal
[16] = read-out: Tissue plasminogen activator (tPA), PLAT (gene 5327); experiment: BSK_BE3C_tPA: BioMAP Diversity Plus: BE3C Assay for Tissue plasminogen activator (tPA) Biomarker Activity (AID 2283041); settings: primary human bronchial epithelial cells; actives raise or lower the signal
Procedure, shortened: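 tPA measured by ELISA 24 h after dosing human primary bronchial epithelial cells (BE3C system). Changes in either direction were fitted against DMSO. Parallel cultures were stained with SRB to flag overt cytotoxicity.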

[17] = read-out: Interleukin-8 (IL8), CXCL8 (gene 3576); experiment: BSK_CASM3C_IL8: BioMAP Diversity Plus: CASM3C Assay for Interleukin-8 (IL8) Biomarker Activity (AID 2283042); settings: primary human coronary artery smooth muscle cells; actives raise or lower the signal;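 note: IL-8 protein level quantified by ELISA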
[18] = read-out: Human Leukocyte Antigen - DR isotype (HLADR), HLA-DRA (gene 3122); experiment: BSK_CASM3C_HLADR: BioMAP Diversity Plus: CASM3C Assay for Human Leukocyte Antigen - DR isotype (HLADR) Biomarker Activity (AID 2283043); settings: primary human coronary artery smooth muscle cells; actives raise or lower the signal;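 note: cell-surface HLA-DR protein level quantified by ELISA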
[19] = read-out: Human Leukocyte Antigen - DR isotype (HLADR), HLA-DRA (gene 3122); experiment: BSK_BE3C_HLADR: BioMAP Diversity Plus: BE3C Assay for Human Leukocyte Antigen - DR isotype (HLADR) Biomarker Activity (AID 2283032); settings: primary human bronchial epithelial cells; actives raise or lower the signal
Procedure, shortened: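 Cell-surface HLA-DR ELISA readout at 24 h after dosing in the BE3C primary human lung bronchial epithelial system; gain or loss of signal against DMSO, with parallel sulforhodamine B staining of total protein for overt cytotoxicity.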

Measured: AC50

O=[N+]([O-])c1ccc(Nc2ccccc2)cc1
inactive: [1] | [2] | [3] | [4] | [5] | [6] | [7] | [8] | [9] | [10] | [11] | [12] | [13] | [14] | [15] | [16] | [17] | [18]

CN(C)C(=S)S
active: [1] 13.2 µM | [9] 28.7 µM | [10] 23.1 µM | [13] 30.2 µM | [16] 9.34 µM
inactive: [2] | [3] | [4] | [5] | [6] | [8] | [12] | [14] | [15] | [17] | [18]

O=C(N[C@H]1CN2CCC1CC2)c1ccc2c(c1)OCCO2
inactive: [1] | [2] | [3] | [4] | [5] | [6] | [7] | [8] | [9] | [10] | [12] | [13] | [14] | [15] | [16] | [17] | [18]

CC(C)=CC1C(C(=O)OCc2cccc(Oc3ccccc3)c2)C1(C)C (configuration not stated)
active: [2] 37.6 µM | [16] 9.82 µM | [18] 20 µM
inactive: [1] | [3] | [4] | [5] | [6] | [7] | [8] | [9] | [10] | [12] | [13] | [14] | [15] | [17]

CCCCOC(=O)COC(=O)c1ccccc1C(=O)OCCCC
inactive: [1] | [3] | [4] | [5] | [6] | [7] | [19] | [8] | [9] | [10] | [12] | [13] | [14] | [15] | [16] | [17] | [18]

O=S(=O)(c1ccc(Cl)cc1)c1cc(Cl)c(Cl)cc1Cl
active: [2] 13.6 µM | [8] 20 µM | [9] 28.6 µM
inactive: [1] | [3] | [4] | [5] | [6] | [7] | [10] | [12] | [13] | [14] | [15] | [16] | [17] | [18]

OCCCCO
inactive: [1] | [3] | [4] | [5] | [6] | [8] | [9] | [10] | [12] | [13] | [14] | [15] | [16] | [17] | [18]

Oc1cc(Cl)c(Cl)cc1Cl
active: [2] 39 µM | [3] 25.5 µM | [6] 27.4 µM | [7] 31 µM | [9] 32.2 µM | [13] 26.2 µM | [16] 12.9 µM
inactive: [1] | [4] | [5] | [8] | [10] | [14] | [15] | [17] | [18]

Nc1c(Oc2ccccc2)cc(O)c2c1C(=O)c1ccccc1C2=O
active: [1] 5.87 µM | [12] 2.43 µM
inactive: [2] | [3] | [4] | [5] | [6] | [7] | [8] | [9] | [10] | [11] | [13] | [14] | [15] | [16] | [17] | [18]

c1ccc2sc(SNC3CCCCC3)nc2c1
inactive: [1] | [2] | [3] | [4] | [5] | [6] | [7] | [8] | [9] | [10] | [12] | [13] | [14] | [15] | [16] | [17] | [18]

O=C(Cc1ccccc1)OCCc1ccccc1
inactive: [1] | [3] | [4] | [5] | [6] | [7] | [19] | [8] | [9] | [10] | [12] | [13] | [14] | [15] | [16] | [17] | [18]

Clc1cccc(Cl)c1
inactive: [1] | [2] | [3] | [4] | [5] | [6] | [7] | [8] | [9] | [10] | [12] | [13] | [14] | [15] | [16] | [17] | [18]

CC(C)(C)c1cc([N+](=O)[O-])cc(C(C)(C)C)c1O
inactive: [1] | [2] | [4] | [6] | [7] | [8] | [9] | [10] | [12] | [13] | [14] | [15] | [16] | [17] | [18]
active: [3] 0.0719 µM | [5] 0.0473 µM

CCCCCCCCCCCCc1cccc(S(=O)(=O)O)c1
active: [1] 28.8 µM | [4] 26.9 µM | [19] 17.6 µM | [9] 13 µM | [10] 30.1 µM | [12] 23.7 µM | [13] 28.4 µM | [14] 29.1 µM | [16] 3.92 µM
inactive: [2] | [3] | [5] | [6] | [7] | [8] | [15] | [17] | [18]
